The sequences below were run against T1, GST-Ap-NF-kB RHD (Exaiptasia pallida (Aiptasia), UniProt A0A913YAJ5 2-422) (assay: protein-binding microarray (PBM); PBM: ~300 nM protein, 6 mM HEPES pH 7.8, 80 mM KCl, 0.5 mM EDTA, 0.5 mM EGTA, 6% glycerol, 35 ng/ul poly-dIdC, 1% milk, 1 h, room temperature; Ap Aiptasia and Nv Nematostella (sea anemones) / Co Capsaspora / Aq Amphimedon (sponge) / Dm Drosophila / Hu human; RHD is the Rel homology domain; high values mean tight binding). Conditions: dsDNA, one strand shown.
T1 sequence: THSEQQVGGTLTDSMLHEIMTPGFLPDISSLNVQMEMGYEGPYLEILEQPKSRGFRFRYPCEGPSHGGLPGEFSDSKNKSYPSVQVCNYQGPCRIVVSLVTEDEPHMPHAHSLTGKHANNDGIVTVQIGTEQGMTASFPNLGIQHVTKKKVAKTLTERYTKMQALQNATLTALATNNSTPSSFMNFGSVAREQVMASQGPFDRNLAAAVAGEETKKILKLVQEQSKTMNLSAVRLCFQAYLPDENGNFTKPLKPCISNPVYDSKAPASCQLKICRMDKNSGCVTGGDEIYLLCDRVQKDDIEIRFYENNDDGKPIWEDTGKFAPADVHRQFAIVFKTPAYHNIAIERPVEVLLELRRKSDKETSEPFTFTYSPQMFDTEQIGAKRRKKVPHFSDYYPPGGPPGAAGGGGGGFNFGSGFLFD

Sequence | binding signal [z-score]
CCGATTAACATCAGGGGAAATGATGATGTTAATCGGGTCTTGATTCGCTTGACGCTGCTG | 5.75
CCGATTAACATCACAACTTCCCCTGATGTTAATCGGGTCTTGATTCGCTTGACGCTGCTG | 6.77
CCGATTAACATCACGGGGATTTATGATGTTAATCGGGTCTTGATTCGCTTGACGCTGCTG | 7.32
CCGATTAACATCAGGGACTCCCCTGATGTTAATCGGGTCTTGATTCGCTTGACGCTGCTG | 11.3
CCGATTAACATCAGGGAATTACCTGATGTTAATCGGGTCTTGATTCGCTTGACGCTGCTG | 8.44
CCGATTAACATCAGGGGGCAATATGATGTTAATCGGGTCTTGATTCGCTTGACGCTGCTG | 3.43
CCGATTAACATCACCCACCCCCCTGATGTTAATCGGGTCTTGATTCGCTTGACGCTGCTG | 3.58
CCGATTAACATCAAGGGAGTCCCTGATGTTAATCGGGTCTTGATTCGCTTGACGCTGCTG | 5.78
CCGATTAACATCACTTATCCCCCTGATGTTAATCGGGTCTTGATTCGCTTGACGCTGCTG | 4.81
CCGATTAACATCAGGACTCCCCCTGATGTTAATCGGGTCTTGATTCGCTTGACGCTGCTG | 8.82
CCGATTAACATCAGCATCCCCCCTGATGTTAATCGGGTCTTGATTCGCTTGACGCTGCTG | 5.21
CCGATTAACATCAAAAAGTCCCCTGATGTTAATCGGGTCTTGATTCGCTTGACGCTGCTG | 9.45
CCGATTAACATCAACAAAATCCCTGATGTTAATCGGGTCTTGATTCGCTTGACGCTGCTG | 3.4
CCGATTAACATCAAGGGGGTTTCTGATGTTAATCGGGTCTTGATTCGCTTGACGCTGCTG | 9.41
CCGATTAACATCAAAAATCCCCCTGATGTTAATCGGGTCTTGATTCGCTTGACGCTGCTG | 11.1
CCGATTAACATCAGACATTCCCCTGATGTTAATCGGGTCTTGATTCGCTTGACGCTGCTG | 7.03
CCGATTAACATCAGTATTTCCCATGATGTTAATCGGGTCTTGATTCGCTTGACGCTGCTG | 3.01
CCGATTAACATCAGGACATTCCCTGATGTTAATCGGGTCTTGATTCGCTTGACGCTGCTG | 2.97
CCGATTAACATCAGGGGTATTACTGATGTTAATCGGGTCTTGATTCGCTTGACGCTGCTG | 4.43
CCGATTAACATCAATACTTCCCCTGATGTTAATCGGGTCTTGATTCGCTTGACGCTGCTG | 5.61

Sequence | binding signal [z-score]
CCGATTAACATCAAATAATACCCTGATGTTAATCGGGTCTTGATTCGCTTGACGCTGCTG | 3.69
CCGATTAACATCAAATTTCCCACTGATGTTAATCGGGTCTTGATTCGCTTGACGCTGCTG | 2.73
CCGATTAACATCAGGGGGAAAAATGATGTTAATCGGGTCTTGATTCGCTTGACGCTGCTG | 6.66
CCGATTAACATCAAGGGGGATTATGATGTTAATCGGGTCTTGATTCGCTTGACGCTGCTG | 8.36
CCGATTAACATCAAGGGGGATTCTGATGTTAATCGGGTCTTGATTCGCTTGACGCTGCTG | 9.03
CCGATTAACATCAAGGGGGTTTATGATGTTAATCGGGTCTTGATTCGCTTGACGCTGCTG | 7.31
CCGATTAACATCAGAGACCCCCCTGATGTTAATCGGGTCTTGATTCGCTTGACGCTGCTG | 4.3
CCGATTAACATCAAGGGGGAATATGATGTTAATCGGGTCTTGATTCGCTTGACGCTGCTG | 7.61
CCGATTAACATCAAGGGGAATAATGATGTTAATCGGGTCTTGATTCGCTTGACGCTGCTG | 5.34
CCGATTAACATCAATTCTCCCCCTGATGTTAATCGGGTCTTGATTCGCTTGACGCTGCTG | 6.48
CCGATTAACATCAGGGGGGAATATGATGTTAATCGGGTCTTGATTCGCTTGACGCTGCTG | 7.1
CCGATTAACATCAGGATTACCCATGATGTTAATCGGGTCTTGATTCGCTTGACGCTGCTG | 2.92
CCGATTAACATCAACGAATTCCCTGATGTTAATCGGGTCTTGATTCGCTTGACGCTGCTG | 2.81
CCGATTAACATCACGTTTTCCCCTGATGTTAATCGGGTCTTGATTCGCTTGACGCTGCTG | 7.13
CCGATTAACATCAACGGATTCCCTGATGTTAATCGGGTCTTGATTCGCTTGACGCTGCTG | 2.31
CCGATTAACATCAGGGAAATCTATGATGTTAATCGGGTCTTGATTCGCTTGACGCTGCTG | 3.65
CCGATTAACATCAGGGGAAAGTATGATGTTAATCGGGTCTTGATTCGCTTGACGCTGCTG | 6.56
CCGATTAACATCAGGATTTACCCTGATGTTAATCGGGTCTTGATTCGCTTGACGCTGCTG | 3.04
CCGATTAACATCAAGGGAACTCCTGATGTTAATCGGGTCTTGATTCGCTTGACGCTGCTG | 3.72
CCGATTAACATCACGGGAAAATCTGATGTTAATCGGGTCTTGATTCGCTTGACGCTGCTG | 3.98
